Results taken from PubChem BioAssay AID1159580 (chemical genetic matrix, 2015).
Where “and” joins values, the source holds several entries; their conditions need not be identical. Equal entries are not always repeated. About 2,000 (36%) of roughly 5,500 compounds were called active. Inconclusive results (about 18%) are left out. Cut-off read from the data, not from the text of the source: active = normalized growth mostly below about 0.91 (no sharp cut-off); inconclusive = no clear call, values can overlap the other calls; inactive = mostly above about 0.92. The list shows a part of the results.

Assay: chemical genetic growth profiling, strain panel (AID 1159580);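 note: tested at 20 µM; growth read once vehicle control cultures reached saturation at 30 °C; 1 = growth at the plate median or of vehicle wells; lower values mean less growth of the strain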
Settings: S. cerevisiae deletion strains, growth OD

Measured: normalized growth

Nc1nc(N)c2nc(CNc3ccc(C(=O)NC(CCC(=O)O)C(=O)O)cc3)cnc2n1 (stereo not given)
active: locus YBR021W, strain FUR4, hits give low values 1.2 [resistant]
inactive: locus YAL013W, strain DEP1, hits give low values 1.03 | locus YAL021C, strain ccr4, hits give low values 0.925 | locus YAL026C, strain drs2, hits give low values 0.991 | locus YAL030W, strain snc1, hits give low values 0.989 | locus YAL040C, strain CLN3, hits give low values 0.994 | locus YBL061C, strain skt5, hits give low values 1 | locus YBR009C, strain hhf1, hits give low values 0.991 | locus YBR023C, strain chs3, hits give low values 0.995 | locus YBR171W, strain sec66, hits give low values 1.01 | locus YBR229C, strain ROT2, hits give low values 1 | locus YBR231C, strain swc5, hits give low values 1.01 | locus YBR279W, strain paf1, hits give low values 1 | locus YCL011C, strain gbp2, hits give low values 0.983 | locus YCL016C, strain dcc1, hits give low values 0.975 | locus YCL029C, strain bik1, hits give low values 0.977 | locus YCL069W, strain vba3, hits give low values 0.996 | locus YCR088W, strain abp1, hits give low values 0.996 | locus YDL005C, strain med2, hits give low values 0.996 | locus YDL035C, strain GPR1, hits give low values 1.03 | locus YDL040C, strain nat1, hits give low values 1 | locus YDL074C, strain BRE1, hits give low values 0.993 | locus YDL101C, strain DUN1, hits give low values 0.996 | locus YDL134C, strain PPH21, hits give low values 1.02 | locus YDL185W, strain tfp1, hits give low values 0.961 | locus YDL192W, strain arf1, hits give low values 1 | locus YDR001C, strain nth1, hits give low values 0.987 | locus YDR069C, strain doa4, hits give low values 0.985 | locus YDR101C, strain arx1, hits give low values 0.982 | locus YDR137W, strain rgp1, hits give low values 0.985 | locus YDR150W, strain NUM1, hits give low values 1 | locus YDR159W, strain sac3, hits give low values 1.05 | locus YDR162C, strain NBP2, hits give low values 0.993 | locus YDR195W, strain ref2 0.961 | locus YDR297W, strain sur2, hits give low values 1 | locus YDR318W, strain mcm21, hits give low values 1 | locus YDR334W, strain swr1, hits give low values 0.985 | locus YDR335W, strain msn5, hits give low values 0.977 | locus YDR363W, strain ESC2, hits give low values 1 | locus YDR388W, hits give low values 0.994 | locus YDR392W, strain spt3, hits give low values 0.94 | locus YDR502C, strain sam2, hits give low values 1 | locus YEL003W, strain gim4, hits give low values 1 | locus YEL037C, strain rad23, hits give low values 0.989 | locus YEL061C, strain CIN8 (second series), hits give low values 0.996 | locus YEL061C, strain CIN8, hits give low values 0.994 | locus YER002W, strain NOP16, hits give low values 0.993 | locus YER015W, strain faa2, hits give low values 0.994 | locus YER016W, strain bim1, hits give low values 0.998 | locus YER110C, hits give low values 0.981 | locus YER111C, strain swi4, hits give low values 0.995 | locus YER155C, strain BEM2 (second series), hits give low values 1.05 | locus YER155C, strain BEM2, hits give low values 0.987 | locus YER167W, strain BCK2, hits give low values 1 | locus YFR010W, strain ubp6, hits give low values 0.982 | locus YGL078C, strain dbp3, hits give low values 0.999 | locus YGL086W, strain mad1, hits give low values 0.994 | locus YGL167C, strain pmr1, hits give low values 0.974 | locus YGL173C, strain kem1, hits give low values 1.01 | locus YGL227W, strain vid30, hits give low values 1 | locus YGL240W, strain doc1, hits give low values 1.03 | locus YGL248W, strain PDE1, hits give low values 1 | locus YGL253W, strain hxk2, hits give low values 1.01 | locus YGR078C, strain PAC10, hits give low values 1.02 and 0.965 | locus YGR135W, strain pre9, hits give low values 0.998 | locus YGR252W, strain gcn5, hits give low values 1.14 | locus YHR013C, strain ard1, hits give low values 0.971 | locus YHR027C, strain rpn1, hits give low values 0.982 | locus YHR030C, strain SLT2, hits give low values 0.99 | locus YHR079C, strain IRE1 (second series), hits give low values 0.978 | locus YHR094C, strain hxt1, hits give low values 0.991 | locus YHR129C, strain ARP1, hits give low values 1 | locus YHR142W, strain chs7, hits give low values 0.965 | locus YHR200W, strain rpn10, hits give low values 0.992 | locus YIL066C, strain RNR3, hits give low values 1 | locus YIL073C, strain SPO22, hits give low values 0.946 | locus YIL125W, strain kgd1, hits give low values 0.993 | locus YIR030C, strain dcg1, hits give low values 0.988 | locus YJL092W, strain hpr5, hits give low values 0.983 | locus YJL095W, strain BCK1 (second series), hits give low values 0.985 | locus YJL095W, strain BCK1, hits give low values 0.984 | locus YJL115W, strain asf1, hits give low values 0.962 | locus YJL129C, strain trk1, hits give low values 0.998 | locus YJL134W, strain LCB3, hits give low values 0.988 | locus YJL154C, strain vps35, hits give low values 0.99 | locus YJL164C, strain tpk1, hits give low values 0.964 | locus YJL166W, strain qcr8, hits give low values 1.02 | locus YJL168C, strain set2, hits give low values 0.998 | locus YJL187C, strain SWE1 (second series), hits give low values 0.992 | locus YJR043C, strain POL32, hits give low values 1.04
